HCMV antiviral: blocks human cytomegalovirus replication | activity change, negative = inhibition, % at 57.5 µM | AID 1259415 | hit rate 4.5% among 410,000 | HFF cells, HCMV-luciferase reporter, 72 h; hits give low values; in the data active = activity change below about -60%; inconclusive = no clear call, values can overlap the other calls; inactive = above about -39%; also: % is scaled to controls: 0 for no effect and ±100 for the full control effect
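Cell-based, HFFs, 1000 cells/well, 16 h 37C; cpds in DMSO + HCMV-luc, MOI 1 PFU/cell; 72 h 37C; OneGlo luminescence after 5 min RT; norm. to buffer vs Salinomycin 10uM.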
Pf growth 48h: inhibits P. falciparum growth in the first generation, 48 h | P. falciparum luciferase growth in erythrocytes, 48 h | Potency, µM (doses to about 28.7 µM), without a hit: at the top dose activity change, negative = inhibition, actives largely listed as inhibitors | hit rate 5.9% among 310,000; also: potency is read from the fitted curve at half-maximal effect; % is scaled to controls: 0 for no effect and ±100 for the full control effect
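Erythrocytes infected with P. falciparum carrying an integrated firefly luciferase reporter (2% hematocrit, 0.1% parasitemia final) were exposed to compounds in RPMI 1640 with 0.5% Albumax at 37 C, 5% CO2. Growth inhibition was scored as reduced luminescence.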
Cycloheximide cs: counter-screen hit for Shiga toxin inhibitors, cycloheximide | cell reporter, cycloheximide protein synthesis inhibition counterscreen | max response, % | hit rate 12% among 300,000; in the data active = max response mostly above about 13%, no sharp cut-off; inactive = mostly below about 14%; also: read at 38.3 µM for the half of the compounds with a filed dose; 0% is about no effect
Pf growth 96h: P. falciparum growth inhibition at 96 hour, primary screen for plastid delayed-death inhibitors; P. falciparum luciferase reporter growth, 96 h; Potency, µM (top dose mostly 28.7 µM), for inactives: at the top dose activity change, negative = inhibition, most hits filed as inhibitors; AID 504834; hit rate 6.9% among 320,000; also: potency is read from the fitted curve at half-maximal effect; % is scaled to controls: 0 for no effect and ±100 for the full control effect
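96 h incubation, 37 C, 5% CO2, of luciferase-reporter P. falciparum-infected RBCs (2% hematocrit, 0.05% parasitemia final) with test compounds; endpoint luminescence.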
Shiga inhibitor: Shiga toxin inhibition; inhibition, % at 38.7 µM; AID 2315; hit rate 9.2% among 290,000; Vero cells, Shiga toxin protein synthesis inhibition reporter; in the data active = inhibition mostly above about 28%, no sharp cut-off; inactive = mostly below about 43%; also: 0% is about no effect
* hit, by the source's call; i = inactive; ? = inconclusive; . = no result given; [ ] = remark or other dose. A selection: hits, their analogues and other compounds. The true share with any hit is near 20%. Unless noted, calls follow the shape of the dose curve; as a rule, active = well fitted inhibition curve with a large enough effect; inconclusive = small, poorly fitted or top-dose-only effect, or another doubt; inactive = no such curve, though single readings can be large or run the other way.

SMILES	HCMV antiviral	Pf growth 48h	Cycloheximide cs	Pf growth 96h	Shiga inhibitor
O=C(NC1CCCC1)C(c1ccccc1)N(Cc1ccco1)C(=O)Cc1cccs1 (stereo unspecified)	-11	-9%	-3	7%	-12
N#Cc1ccccc1NC(=O)CN(Cc1ccccc1)Cc1ccccc1	-20	?	-3	?	-4
O=[N+]([O-])c1cc2c(cc1CN1CCN(CCOCCO)CC1)OCO2	56	9%	-1	?	-3
CC1(C)Cc2c(C#N)c(SCCO)nc(N3CCOCC3)c2CO1	-20	?	-9	?	-9
Cc1ccc(NC(=O)c2ccc(NS(=O)(=O)/C=C/c3ccccc3)cc2)nc1	-17	?	1	-1%	15
Cc1cccc(CN2CCCC(C(=O)c3ccc(C(F)(F)F)cc3)C2)n1 (stereo unspecified)	-30	2.3µM*	0	12µM*	-4
COc1ccc(-c2oc3ccccc3c(=O)c2OCC(=O)O)cc1	-22	14%	2	?	-13
COc1ccc(C(O)c2nc(-c3cccc4cccnc34)cs2)cc1 (stereo unspecified)	-1	.	.	.	.
O=C(CSc1nnc(CNC(=O)c2ccco2)o1)Nc1cccc(Cl)c1	-35	15%	-1	5.9µM*	-8
CCOC(=O)c1ccc(NC(=O)CSc2nnc(CNC(=O)c3ccc(OC)cc3)n2CC)cc1	41	.	.	.	.
COc1ccc(/C=N/NC(=O)CC(=O)N/N=C/c2ccc(OC)cc2)cc1	16	?	5	39%	18
Cc1ccc(N=Cc2nc(-c3ccco3)oc2O)cc1	?	11%	29*	4%	101*
O=C(Nc1ccc(N2CCOCC2)cc1)Nc1ccc(Cl)c(Cl)c1	14	.	19*	?	40
CCCCn1c2ccc(F)cc2c2nnc(SCCN3CCOCC3)nc21	?	?	-1	2.6µM*	-6
O=C(Nc1cccnc1)NC1CCCCC1	38	?	8	1%	53
O=C(Nc1ccccc1)Nc1ccncc1	46	?	15	?	57*
O=C1CC[C@@H](S(=O)(=O)c2ccccc2)[C@H](c2ccccc2)N1Cc1ccccc1	-15	.	.	.	.
CC(C)Cn1c(N)c(C(=O)COC(=O)c2ccc3c(c2)OCCO3)c(=O)n(C)c1=O	?	?	-2	?	18
C=CCNC(=O)/C(C#N)=C/c1c(C)nn(-c2ccc(Cl)cc2)c1Cl	116	-17%	-1	?	-10
O=C(C1=COCCO1)N1CCN(S(=O)(=O)c2cccc(Cl)c2Cl)CC1	12	?	-3	15µM*	-17
Cc1ccc(NC(=O)COc2cccc(-n3cnnn3)c2)cc1S(=O)(=O)N1CCOCC1	-37	13µM*	.	?	.
Nc1c(C(=O)NCCN2CCOCC2)c2nc3ccccc3nc2n1Cc1ccccc1	-27	?	2	?	14
O=C(NCC(c1ccco1)N1CCCC1)c1cccc(S(=O)(=O)Nc2ccc(Br)cc2)c1 (stereo unspecified)	-3	?	1	?	-8
CCOC(=O)C1CCN(S(=O)(=O)c2cc(Br)cc3c2N(C(=O)C2CC2)CC3)CC1	69	8.3µM*	-3	-1%	-8
Cc1cc(OCC(=O)Nc2nc3c(s2)CCCC3)cc(C)c1Cl	-12	.	.	.	.
SMILES	HCMV antiviral	Pf growth 48h	Cycloheximide cs	Pf growth 96h	Shiga inhibitor
O=C(c1ccc(Cl)cc1)c1coc2ccc(O)cc12	45	144%	43*	168%	73*
CCn1nc(C)c(/C=N/NC(=O)c2nc3nc(C)cc(C)n3n2)c1C	6	9%	0	22%	15
CCC(C)NC(=O)c1c(N)n(CC2CCCO2)c2nc3ccccc3nc12 (stereo unspecified)	-20	12µM*	-3	13µM*	-23
CCOC(=O)C1CCN(Cc2ccc(O)c3ncccc23)CC1	?	10µM*	22*	41%	110*
COC(=O)c1ccccc1NC(=O)c1cc(C2CC2)on1	86	-4%	0	22%	22
CCOc1ccccc1NC(=O)CSc1nc2c(sc3ccccc32)c(=O)n1CCCC(=O)NC1CCCC1	17	.	.	.	.
Cn1c(SCC(=O)c2ccc(F)cc2)nnc1-c1ccccc1N	-1	9%	47*	?	123*
O=C(O)C(Cc1c[nH]c2ccccc12)NS(=O)(=O)c1ccc(Cl)c(C(F)(F)F)c1 (stereo unspecified)	12	-17%	-1	?	5
Cc1ccc(Nc2nc(N)nc(CN3CCCCCC3)n2)c(C)c1	18	?	-3	10%	-7
Cc1ccc(NC(c2nnc(-c3ccccc3)o2)c2ccccc2F)c([N+](=O)[O-])c1 (stereo unspecified)	52	.	.	.	.
C=CCOc1ccc(/C(CC)=N/O)c(OC)c1	9	8%	13*	.	27
CN(C)C=NC(=O)/C(C#N)=C/c1ccccc1	?	-2%	4	17%	15
CC(=O)c1ccc(NC(=O)C2CCCN(S(=O)(=O)c3c(C)[nH]c(=O)[nH]c3=O)C2)cc1 (stereo unspecified)	-8	157%	19	4.1µM*	1
Cc1nc2c(OCc3ccc(C(F)(F)F)cc3)cccn2c1N(C)CC1CC1	-17	.	.	.	.
COc1ccc(CN2CCN(CCCc3ccccc3)C(CCO)C2)c(O)c1 (stereo unspecified)	-22	?	1	2.9µM*	-7
O=C(CSc1nc2ccccc2[nH]1)Nc1c(F)cccc1F	-85*	37%	8	57%	10
COc1ccc(C(=O)NC2CCCc3ccccc32)cc1S(=O)(=O)N1CCOCC1 (stereo unspecified)	-20	0%	-2	-30%	-6
CC(C)(C)c1ccc(OCCCn2ccnc2)cc1	-10	?	8.4*	?	15
Clc1ccc(Sc2cc(Cl)c(Cl)cc2Cl)cc1	.	.	-2	.	-6
CN(C1CCCCC1)S(=O)(=O)c1ccc2c(c1)c(=O)c(C(=O)NCCc1ccccc1)cn2C	0	.	.	.	.
COc1ccccc1NC(=O)c1cc(Br)ccc1Cl	-16	-10%	3	1%	13
Cc1cc(NC(=O)CCCn2c(C)c3cnn(-c4ccccc4)c(=O)c3c2C)ccc1Br	10	.	.	.	.
C#CCOC(=O)Nc1ccc(OCC(F)(F)F)nc1	0	35%	21*	39%	46*
Cc1c(C)n(C(=O)CSc2nc3ccccc3[nH]2)c2ccccc12	7	.	-5	-10%	-2
CC1CCCN(C(=O)CCl)C1 (stereo unspecified)	-40	4.7µM*	-2	1.5µM*	3
CC(=O)c1cccc(Nc2cc(C)nc3c(C)cccc23)c1	12	12µM*	5	-105%	20

High-throughput results (PubChem)
